A number with no mark means an inactive call.
test: resazurin metabolic signal in A549 cells – cell-based, resazurin fluorescence, 24 h, PK04 Diversity Set, profiling panel (AID 1171); settings: A549 viability, higher = more signal, called active from +8 up or from −8 down; note: test concentration not given here

Going from `Cc1ccc(N2C(=O)c3ccccc3[C@@H](C(=O)NC3CC3)[C@@H]2c2ccc(CO)cc2)nc1` to `COc1ccc(CCNC(=O)[C@@]2(Sc3ccc(C)cc3)CC(=O)N(C3Cc4ccccc4C3)[C@@H]2c2ccc(CO)cc2I)cc1`, the z-score rises from 0.771 to 0.86.

Compared with `CCCCC(CC)C(O)C1C=CC2C(=O)N(Cc3ccccc3)C(=O)C2N1n1cnnc1` (stereo unspecified), `CC(=O)n1cc(C(O)C2C=CC3C(=O)N(c4ccccc4)C(=O)C3N2Nc2ccc([N+](=O)[O-])cc2)c2ccccc21` (stereo unspecified) is higher in z-score: -0.56 for the first, -0.375 for the second.

First: C[C@H]1NC(=O)[C@@]23C(=O)N[C@@H](Cc4ccccc4)C2[C@H](C)[C@@]2(C)O[C@H]2C3/C=C/C/C=C\CNC(=O)[C@@H]2CCCN2C1=O (stereo partly specified)
Second: COc1ccc([C@H]2OC[C@@H]3C[C@@H](Cc4ccccc4)C(=O)N32)cc1
The z-score of the first is higher: 0.437 for the first, 0.194 for the second.

First: C[C@@]1([C@@H](NC(=O)c2ccc(-c3ccccc3)cc2)c2ccc(Cl)cc2)C[C@H]1C1CCCCC1
Second: COc1ccc([Si](C)(C)[C@@H]2[C@@H](CC(=O)N3CCC[C@H]3CO)O[C@]3(C(=O)N(c4ccccc4)c4ccccc43)[C@H]2C)cc1
The z-score of the first is lower: 0.602 for the first, 1.13 for the second.

Compared with `C=CCNC(=O)[C@@H]1[C@H]2C(=O)O[C@H](c3ccccc3)[C@H](c3ccccc3)N2[C@H](c2ccc(O)cc2)[C@@]12C(=O)Nc1ccc(C#CCNC(N)=O)cc12`, `C=CCNC(=O)[C@H]1[C@@H]2C(=O)O[C@@H](c3ccccc3)[C@@H](c3ccccc3)N2[C@@H](c2ccccc2OCCO)[C@]12C(=O)Nc1ccc(C#CCCO)cc12` is lower in z-score: 0.552 for the first, -0.685 for the second.

Going from `C=C(/C(=C/C[C@H](OC(C)=O)c1ccccc1OCCO)c1cnc2ccccc2c1)C(C)C` to `C=C(CCCC)C(=O)CC[C@@H](OC(=O)c1ccccc1-c1ccccc1C(=O)O)c1ccc(OCCO)cc1`, the z-score rises from -0.0361 to 0.128.

First: COc1ccc(/C=C/C=O)cc1
Second: CC#CC(=O)Oc1ccccc1C=CC(=O)OCC
The z-score of the first is lower: -0.925 for the first, 1.5 for the second.

First: COCCOC(=O)N1C(=O)[C@@]2(c3cc(C#Cc4ccc(OC)cc4)ccc31)[C@H](c1ccc(OCCO)cc1)N1[C@H](c3ccccc3)[C@H](c3ccccc3)OC(=O)[C@H]1[C@@H]2C(=O)N1CCN(c2ncccn2)CC1
Second: COCCOC(=O)N1C(=O)[C@@]2(c3ccccc31)[C@H](C(=O)N1CCc3cc(OC)c(OC)cc3C1)[C@H]1C(=O)O[C@H](c3ccccc3)[C@H](c3ccccc3)N1[C@@H]2c1ccc(OCCO)cc1
The z-score of the first is lower: -0.0439 for the first, 0.779 for the second.

Compared with `COc1ccc(C#Cc2ccc3c(c2)[C@]2(C(=O)N3)[C@H](C(=O)NC[C@H](O)c3ccccc3)[C@H]3C(=O)O[C@H](c4ccccc4)[C@H](c4ccccc4)N3[C@@H]2c2ccc(O)cc2)cc1`, `NC(=O)NCC#Cc1ccc2c(c1)[C@]1(C(=O)N2)[C@H](c2ccccc2OCCO)N2[C@H](c3ccccc3)[C@H](c3ccccc3)OC(=O)[C@H]2[C@@H]1C(=O)Nc1nc2ccccc2s1` is higher in z-score: -0.226 for the first, 0.659 for the second.

Going from `CC(C)C[C@@H]1NC(=O)[C@@H]2C[C@H](C(=O)O)[C@H](c3cccc(OCCO)c3)N2C1=O` to `CC(=O)NCCCC[C@@H]1NC(=O)[C@H]2C[C@@H](C(=O)NCCCCCCNC(=O)CS)[C@@H](c3ccc(O)cc3)N2C1=O`, the z-score falls from 0.0499 to -0.689.

First: CO[C@H]1O[C@H](CO)[C@@H](OC(=O)Nc2ccccc2)[C@H](OC(=O)Nc2ccccc2)[C@@H]1OC(=O)Nc1ccccc1
Second: O=C1N(Cc2ccccc2)c2ccccc2[C@@H]2OC(c3ccc(OCCCO)cc3)=N[C@]12CCS(=O)(=O)c1ccccc1
The z-score of the first is lower: -2.01 for the first, 0.404 for the second.

First: NC(=O)N1C(=O)C2C(C1=O)C1C=C(c3ccc(CO)cc3)C2C(c2cccs2)N1Cc1cccc(OC(F)(F)F)c1 (stereo unspecified)
Second: COc1ccc([Si](C)(C)[C@H]2[C@H](CCO)O[C@@]3(C(=O)N(Cc4ccc(N(C=O)c5ccccc5)cc4)c4ccccc43)[C@@H]2C)cc1
The z-score of the first is higher: -0.69 for the first, -1.68 for the second.

First: COc1ccc(C(=O)Nc2ccc(CN3C(=O)[C@]4(O[C@H](CCO)[C@@H]([Si](C)(C)c5ccc(OC)cc5)[C@@H]4C)c4ccccc43)cc2)cc1
Second: C#C[C@H](O[Si](C#Cc1ccc(Oc2ccccc2)cc1)(C(C)C)C(C)C)c1ccccc1
The z-score of the first is lower: -3.79 for the first, -1.3 for the second.
